Some test systems named below: SK-MEL-2 melanoma; EKVX NSCLC; SN12C renal; UO-31 renal; TK-10 renal; ACHN renal; A498 renal; CCRF-CEM leukemia; MOLT-4 leukemia; SR leukemia.
Common to all, as to experiment: NCI-60 one-dose screen, 48 h (100 = growth as untreated, 0 = no growth, -100 = all killed)
Details in all cases: 10 µM unless noted

Compounds without any hit were thinned out: in the full panel of roughly 83,000, 20% have a hit.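 The endpoint reported here, percent growth, reads 100 for growth as untreated, 0 for no net growth and -100 for all cells dead.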 A number with no mark means an inactive call. Activity calls are given as the source filed them. The calls were made as follows: active = growth percent below 10; inactive = the rest.

Take `CNS(=O)(=O)c1cccc(-c2ccc3c4c(n(C)c(=O)c3c2)-c2ccccc2C4=O)c1`: the growth in the experiment with SK-MEL-2 melanoma was 113%; in the experiment on EKVX NSCLC it was 51.7%; in the experiment on SN12C renal, 19.5%; with UO-31 renal, 35.4%; in the experiment on TK-10 renal, 85.5%; with ACHN renal, 0.944% (active). Besides, the growth is 72.1% in the experiment with A498 renal, 6.13% (active) in the experiment on CCRF-CEM leukemia, -1.83% (active) with MOLT-4 leukemia and 3.35% (active) with SR leukemia.

In the case of `COC(=O)[C@]1(C)CCC[C@]2(C)[C@H]3C[C@H]4C(C(C)C)=C[C@]3(CC[C@H]21)[C@@H]1C(=O)N(CCC#N)C(=O)[C@@H]14`, the growth in the experiment on SK-MEL-2 melanoma was 88.6%; in the experiment on EKVX NSCLC, 79.5%; in the experiment on SN12C renal, 90.2%; in the experiment on UO-31 renal it was 76.1%; in the experiment with TK-10 renal, 104%; in the experiment with ACHN renal it was 96.3%. In addition, the growth is 105% in the experiment on A498 renal, 61.8% with CCRF-CEM leukemia, 38.2% in the experiment with MOLT-4 leukemia and 80.4% in the experiment on SR leukemia.

On to `COc1cc(C(=O)Nc2cc(O)c(C/C=C(\C)CCC=C(C)C)c(O)c2)cc2c1O[C@]1(C)CC[C@@H](O)C(C)(C)[C@H]1C2`, for which the growth in the experiment on SK-MEL-2 melanoma is 5.69% (active); in the experiment with EKVX NSCLC, 31.7%; in the experiment on SN12C renal, 26.5%; with UO-31 renal, -31.9% (active); in the experiment with TK-10 renal, 40.9%; in the experiment with ACHN renal it was 18.5%. Also, the growth is -25.7% (active) in the experiment with A498 renal, 7.08% (active) in the experiment on CCRF-CEM leukemia, -2.24% (active) with MOLT-4 leukemia and 1.41% (active) with SR leukemia.

For the compound `COc1ccc2c(c1)C1(C(=O)N2)C(C#N)=C(c2ccccc2)Nc2c1c(-c1ccccc1)nn2-c1ccccc1` (stereo not given), the growth with SK-MEL-2 melanoma is 84.9%; in the experiment on EKVX NSCLC, 78.4%; with SN12C renal, 1.61% (active); with UO-31 renal, 80.1%; in the experiment with TK-10 renal it was 90.7%; in the experiment on ACHN renal, 88.2%. The growth was 50.1% with A498 renal, 16.6% with CCRF-CEM leukemia, 38.2% with MOLT-4 leukemia and 21.5% in the experiment on SR leukemia.

`CCCCn1c(=O)c(/C=C/C(=O)/C=C/c2cc3ccccc3n(CCCC)c2=O)cc2ccccc21`: the growth in the experiment with SK-MEL-2 melanoma was 79.5%; in the experiment with EKVX NSCLC, 35.8%; in the experiment on SN12C renal, -28.1% (active); with UO-31 renal, -95.1% (active); in the experiment with TK-10 renal, 23.4%; in the experiment with ACHN renal, 5.75% (active). The growth in the experiment with A498 renal was 12.8%; with CCRF-CEM leukemia it was -0.077% (active); in the experiment with MOLT-4 leukemia, 1.3% (active); in the experiment with SR leukemia it was 1.82% (active).

As for `CC(C)(C)c1nn(-c2ccccc2)c2c1COCN2Cc1ccc(Cl)cc1`, the growth was 94.1% in the experiment on SK-MEL-2 melanoma; 98.8% in the experiment with EKVX NSCLC; 96.7% in the experiment with SN12C renal; 85.2% in the experiment on UO-31 renal; 117% in the experiment with TK-10 renal; 89.1% with ACHN renal. Also, the growth is 85.1% in the experiment on A498 renal, 64.5% with CCRF-CEM leukemia, 68.1% with MOLT-4 leukemia and 47.2% in the experiment on SR leukemia.

Turning to `COc1ccc(Nc2nc(SCC(C)C)nc(-c3ccc(F)cc3)c2C#N)cc1`, the growth in the experiment with SK-MEL-2 melanoma is 72.4%; in the experiment with EKVX NSCLC, 69.4%; with SN12C renal it was 85.9%; in the experiment on UO-31 renal, 68.9%; in the experiment on TK-10 renal, 92.1%; with ACHN renal, 72%. The growth in the experiment with A498 renal was 30.7%; in the experiment on CCRF-CEM leukemia, 33.3%; in the experiment with MOLT-4 leukemia, 57.2%; with SR leukemia it was 20.1%.

Consider `COc1ccc(C(C)c2cc(OC)c(OC)c(OC)c2)cc1` (stereo not given), for which the growth in the experiment with SK-MEL-2 melanoma was 33.6%; in the experiment with EKVX NSCLC it was 35.8%; with SN12C renal, 39.1%; in the experiment with UO-31 renal, 47.3%; in the experiment with TK-10 renal, 67.5%; with ACHN renal, 37%. The growth in the experiment with A498 renal was 15.7%; with CCRF-CEM leukemia, 18.5%; with MOLT-4 leukemia, 9.71% (active); with SR leukemia, 13.3%.

On to `COc1ccccc1-c1ccc2nc(NC(=O)Nc3cc(C(F)(F)F)cc(C(F)(F)F)c3)sc2c1`, for which the growth was -14.1% (active) in the experiment with SK-MEL-2 melanoma; 10.7% in the experiment with EKVX NSCLC; 13% with SN12C renal; 13.1% in the experiment on UO-31 renal; 9.11% (active) in the experiment with TK-10 renal; 8.64% (active) in the experiment with ACHN renal. Besides, the growth in the experiment with A498 renal is -26.7% (active); with CCRF-CEM leukemia, 0.889% (active); with MOLT-4 leukemia it was -15.7% (active); with SR leukemia, -23.8% (active).

Regarding `N#C/C(=C/c1ccc(O)c([N+](=O)[O-])c1)c1nc(-c2ccc([N+](=O)[O-])cc2)cs1`, the growth in the experiment on SK-MEL-2 melanoma was 16.9%; in the experiment on EKVX NSCLC, 26.5%; with SN12C renal, 36.3%; in the experiment with UO-31 renal, 37.6%; in the experiment with TK-10 renal, 52.7%; with ACHN renal it was 36.1%. For the same compound, the growth in the experiment with A498 renal is 21.3%; in the experiment with CCRF-CEM leukemia, 25.5%; in the experiment with MOLT-4 leukemia it was 25.1%; in the experiment with SR leukemia, 47.7%.

Regarding `CCCCCCCCCCCCCC1=NCC[N+]1(CCO)Cc1ccccc1` (stereo not given), the growth in the experiment with SK-MEL-2 melanoma is -61.7% (active); in the experiment on EKVX NSCLC, -79.5% (active); in the experiment on SN12C renal, -84.3% (active); in the experiment with UO-31 renal, -86.1% (active); in the experiment on TK-10 renal, -85.4% (active); in the experiment on ACHN renal, -98% (active). The growth in the experiment on A498 renal is 54.2%; in the experiment with CCRF-CEM leukemia, -49.5% (active); in the experiment on MOLT-4 leukemia, -58.1% (active); with SR leukemia it was -50.7% (active).

Consider `COc1cc(F)c(-c2nc3c(C)cccc3n2Cc2c(F)cccc2F)c(F)c1`, for which the growth with SK-MEL-2 melanoma was 93.6%; with EKVX NSCLC, 87.9%; in the experiment with SN12C renal, 92.1%; with UO-31 renal it was 72.2%; in the experiment with TK-10 renal, 90.5%; in the experiment with ACHN renal, 101%. Further, the growth in the experiment with A498 renal is 87%; in the experiment with CCRF-CEM leukemia, 98.6%; in the experiment on MOLT-4 leukemia, 60.6%; in the experiment with SR leukemia, 88.3%.

For the compound `COc1ccc(C(=O)c2cc(OC)c(C)c(OC)c2)cc1OC(=O)CCl`, the growth is 35.4% with SK-MEL-2 melanoma; 64.4% in the experiment with EKVX NSCLC; 41.5% with SN12C renal; 49.9% in the experiment on UO-31 renal; 66.5% with TK-10 renal; 41.5% in the experiment on ACHN renal. Further, the growth was 78.5% in the experiment with A498 renal, 11.9% in the experiment with CCRF-CEM leukemia, 13.6% in the experiment on MOLT-4 leukemia and 12.5% in the experiment on SR leukemia.

Source of the values: PubChem BioAssay (NCI).
